Data on 30 molecules can be found in PubChem BioAssay AID686978 (National Center for Advancing Translational Sciences (NCATS), 2013).

Among all 420,000 compounds or so, about 64,000 (15%) were called active. Another 27% or so got no clear call; they are omitted. Calls follow the shape of the dose curve; as a rule, active = well fitted inhibition curve with a large enough effect; inconclusive = small, poorly fitted or top-dose-only effect; inactive = flat fitted curve, though single readings scatter. A selection follows. Where a call stands in place of a potency, no number is given.
Potency is read from the fitted curve at half-maximal effect.

The nature of the assay: qHTS for Inhibitors of human tyrosyl-DNA phosphodiesterase 1 (TDP1): qHTS in cells in absence of CPT. Also: nearly all actives have a fitted effect of over 55% in size. To be noted: DT40 Tdp1-/- hTDP1 cells, no CPT, ATP luminescence, 48 h; activity change, negative = growth inhibition: at 46.2 µM (top of the series). Summed up: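 Luminescent ATP content (CellTiter-Glo) served as the growth readout. Knockout chicken DT40 cells expressing human TDP1 were exposed to compounds without camptothecin for a minimum 48 hr at 37 °C.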
Consider `CC(C)C(C)(C#N)NC(=O)CSc1nc2scc(-c3ccccc3)c2c(=O)[nH]1` (stereo not given), for which the Potency entry was “inactive”.

Consider `COc1ccc(NS(=O)(=O)c2ccc(N3CCOCC3)c(NC(=O)/C=C/C(=O)O)c2)cc1`, for which the Potency result was “inactive”.

`COc1cc(/C=C/C(=O)OCC(=O)NC(=O)NCc2ccccc2)ccc1OCC#N`: the Potency result was “inactive”.

In the case of `COc1cc2nc(NCC(C)c3ccccc3)n3nc(-c4ccccc4)nc3c2cc1OC` (stereo not given), the Potency was 13 µM (active).

Take `COc1ccc(C(=O)Nc2ccc(C(=O)NCC3CCCO3)cc2)c(OC)c1OC` (stereo not given): the Potency entry was “inactive”.

As to `Cc1cccc(NC(=O)c2cc(N3C(=O)CCC3=O)ccc2Cl)n1`, the Potency entry is “inactive”.

For `COC(=O)[C@]12CCCCC=C1N(Cc1ccc3c(c1)OCO3)C(=O)[C@H](CC(=O)N1CCOCC1)C2`, the Potency result was “inactive”.

As to `O=S(=O)(NCCNS(=O)(=O)c1ccccc1)c1ccccc1`, the Potency entry is “inactive”.

On to `Cc1ccccc1OCC(=O)Nc1ccc2c(c1)ncn2C`, for which the Potency result is “inactive”.

On to `CN(CC(=O)NC(=O)Nc1ccccc1F)Cc1ccccc1`, for which the Potency result is “inactive”.

Turning to `COc1ccc2oc(C(=O)NCC(Cc3ccccc3)N(C)C)c(C)c2c1` (stereo not given), the Potency entry was “inactive”.

With `O=S(=O)(Nc1n[nH]c(C(F)(F)F)n1)c1ccccc1`, the Potency result was “inactive”.

In the case of `Cc1ccc(S(=O)(=O)N(C)C)cc1NC(=O)c1n[nH]c(=O)c2ccccc12`, the Potency was 23.1 µM (active).

As to `CCOc1cc(C(=S)N2CCOCC2)ccc1OS(=O)(=O)c1ccc(Br)cc1`, the Potency is 20.6 µM (active).

For the molecule `COc1cc(OC)c(C(=O)OCC(=O)N2CC(=O)Nc3ccccc32)cc1OC`, the Potency entry was “inactive”.

Take `COc1ccc(NC(=O)CSc2nnc(C3CC3)n2C)cc1S(=O)(=O)N1CCCCC1`: the Potency entry is “inactive”.

As for `COc1ccc(Cc2n[nH]c(=S)n2NC(=O)Nc2ccc(C)cc2)cc1`, the Potency entry is “inactive”.

For the molecule `Cc1ccccc1-n1nc(SCC(=O)O)sc1=S`, the Potency result was “inactive”.

As to `CC(=O)NC(c1cccc(F)c1)c1nc(-c2cccc(F)c2)cs1` (stereo not given), the Potency result is “inactive”.

`CCCC(=O)Nc1nc2ccc(NC(=O)c3cccnc3)cc2s1`: the Potency was 9.2 µM (active).

Consider `COc1ccc(C(=O)Nc2ccc(N3CCC(C)CC3)cc2)cc1Br`, for which the Potency result is “inactive”.

For the molecule `COc1cc2nc(N3CCCN(C)CC3)nc(NC(C)C)c2cc1OC`, the Potency was 12.6 µM (active).

On to `Cc1ccc(S(=O)(=O)NC(=O)N2CCCC(C)(C)C2)cc1`, for which the Potency result is “inactive”.

With `CC1(C)C(C=C(Cl)Cl)C1C(=O)NC(O)C(=O)c1ccccc1` (stereo not given), the Potency result is “inactive”.

In the case of `CC1CC(C)CN(c2oc(-c3ccc(OCc4ccc(Cl)cc4)cc3)nc2C#N)C1` (stereo not given), the Potency entry is “inactive”.

Take `O=C(N/N=C/c1ccco1)c1csc2c1CCCC2`: the Potency was 5.8 µM (active).

`O=C(Oc1ccc([N+](=O)[O-])cc1)c1ccc2ccccc2n1`: the Potency entry was “inactive”.

As to `COc1ccc(C(=O)N[C@H](C(=O)NCc2ccccc2)C(C)C)cc1`, the Potency result was “inactive”.

Take `CCc1ccc(NC(=O)c2cc(S(=O)(=O)N3CCCC(C)C3)cn2C)cc1` (stereo not given): the Potency result was “inactive”.

Regarding `C/C=N/NC(=O)CCCC(=O)N/N=C/C`, the Potency entry is “inactive”.
